# Assay results published in PubChem BioAssay (NCATS).
# Inconclusive results are not listed. A call without a number means that no potency is given here. The source made the active and inactive calls. Unless noted, the call rests on the fitted dose curve; in most records, active means well fitted activation curve with a large enough effect; inconclusive means small, poorly fitted or top-dose-only effect; inactive means flat fitted curve, though single readings scatter.
# Legend:
# [1] = qHTS profiling of the MIPE4 collection as inhibitors of Plasmodium falciparum (3D7) proliferation (AID 743344; call rule not given here); settings: P. falciparum 3D7 in erythrocytes, SYBR Green DNA fluorescence, 72 h; at 9.64 µM (top of the series)
# Summary of the method: (§1)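 Parasite DNA was quantified by SYBR Green I fluorescence (ex 485, em 535 nm) after overnight lysis in saponin/Triton buffer at room temperature. Cultures at 0.3% parasitemia and 2.5% hematocrit were first exposed to compound for 72 h at 37 C; signals were normalised to artemisinin (0.29 uM) and vehicle wells.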
# [2] = qHTS profiling of the MIPE4 collection as inhibitors of Plasmodium falciparum (DD2) proliferation (AID 743345; call rule not given here); settings: P. falciparum Dd2 in erythrocytes, SYBR Green DNA, 72 h; at 9.64 µM (top of the series)
# Excerpt: Plasmodium falciparum is a virulent malarial parasite that kills 1-2 million people worldwide each year. Transmitted by mosquitoes, the sporozoite form of the parasite enters the blood stream to infect hepatocytes, where they become merozoites that infect red blood cells (erythrocytes). Within erythrocytes, merozoites begin a […] cycle of growth and division, after which the parasite is released to infect new red blood cells. Gametocytes, which form within erythrocytes as well, circulate in the bloodstream and are ingested by the mosquito, thereby completing the life cycle. To profile malarial isolates for differential chemical responses and to identify inhibitors of malarial growth, an assay that measures P. falciparum growth and replication within erythrocytes was employed. This assay uses a DNA binding fluorescent dye (SYBR Green) to detect parasite DNA following cell lysis. Because mature erythrocytes lack DNA, only Plasmodium-derived DNA is detected.
# The SYBR Green viability assay was adapted from a method described previously (Plouffe et al., 2008). For screening 3 ul culture medium was dispensed into 1536 well black clear bottom plates (Aurora Biotechnologies) using a Multidrop Combi (Thermo Fisher Scientific Inc.), 23 nL compounds in DMSO were added by a pin tool (Kalypsys), and 5 ul of erythrocytes infected with P. falciparum (0.3% parasitemia, 2.5% hematocrit final concentration) were added. The plates were incubated at 37 C in a humidified incubator in 5% CO2 for 72 h, and 2 ul lysis buffer (20 mM Tris HCl, 10 mM EDTA, 0.16% saponin, 1.6% triton X, 10X SYBR Green I supplied as 10,000X […] by Invitrogen) was added to each well. […] The following morning, fluorescence intensity at 485(14) nm excitation and 535(25) nm emission wavelengths was measured on an EnVision (Perkin Elmer) plate reader. Plate reads were normalized relative to the control inhibitor (0.29 uM artemisinin) and vehicle (DMSO) wells present on each plate and then corrected by an algorithm using vehicle-only control plates at the beginning and end of the compound plate stack.
# [3] = qHTS profiling of the MIPE4 collection as inhibitors of Plasmodium falciparum (DD2) proliferation (Rep 2) (AID 743346; call rule not given here); settings: P. falciparum Dd2 in erythrocytes, SYBR Green DNA, 72 h; at 9.64 µM (top of the series)
# Summary of the method: as §1
# [4] = qHTS profiling of the MIPE4 collection as inhibitors of Plasmodium falciparum (HB3) proliferation (AID 743347; call rule not given here); settings: P. falciparum HB3 in erythrocytes, SYBR Green DNA, 72 h; at 9.64 µM (top of the series)
# Summary of the method: as §1
# [5] = Confirmation and Secondary Assay for Modulators of Hemoglobin Beta Chain Splicing at IVS2 654 locus (AID 910);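 further: per-well total GFP intensity by laser scanning cytometry after 2-day treatment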
# Summary of the method: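 HeLa cells stably carrying EGFP interrupted by mutant beta-globin IVS2-654 intron (CMV-driven) were treated with compound for 2 days at 37C; corrected splicing was scored as total peak GFP intensity per well (488 nm excitation, 500-520 nm emission).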
# [6] = Confirmation and Secondary Assay for Modulators of Hemoglobin Beta Chain Splicing at IVS2 705 locus (AID 930);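 further: HeLa cells stably expressing the EGFP-705 splicing reporter; GFP fluorescence per well restored by corrected splicing of the IVS2-705 intron in EGFP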
# Summary of the method: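 Stable HeLa line with EGFP disrupted by mutant beta-globin intron 2 (705). Overnight attachment, then 2 days of compound at 37C, 5% CO2. Signal: peak GFP intensity summed over objects 5-250 µm.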
# [7] = qHTS Assay for Identification of Small Molecule Agonists for Hypoxia Response Element Signaling Pathway (AID 914; active means well fitted activation curve with a large enough effect in the signal ratio, with a control signal flat, not every such curve was filed as active; the % refers to the signal ratio); settings: ME-180 (cervical carcinoma) HRE-bla reporter, beta-lactamase ratio, CoCl2, 17 h; activation: stronger effect = higher value
# Summary of the method: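 Reporter activity (beta-lactamase, CCF4 460nm/530nm ratio) in HRE-bla ME-180 cells is recorded after 17 h compound exposure with EC50 CoCl2 at 37 degrees Celsius. AC50 values come from titration data.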
smiles,measurement,setting,value
CO[C@H]1C=CO[C@]2(C)Oc3c(C)c(O)c4c(O)c(c5c(c4c3C2=O)NC2(CCN(CC(C)C)CC2)N=5)=NC(=O)C(C)=CC=C[C@@H](C)[C@@H](O)[C@@H](C)[C@@H](O)[C@@H](C)[C@@H](OC(C)=O)[C@@H]1C,"parasite growth, % of DMSO control",[1],68.3%
same,"parasite growth remaining, % of DMSO control (lower = more inhibition)",[2],68.3%
same,"parasite growth, % of control (lower = inhibition)",[3],36%
same,"growth, % of control",[4],93.1%
Cc1noc(C)c1-c1nc(Nc2ccncc2)c2ccccc2n1,Potency,[5],inactive
same,Potency,[6],inactive
CN(C)c1ccc(-c2nccc(NCc3ccccc3)n2)cc1,Potency,[5],inactive
same,Potency,[6],inactive
C[C@@H]1Cc2ccccc2N1NC(=O)c1ccc(Cl)c(S(N)=O)c1 (some centres not stated),activation,[7],7.68% (inactive)
CC(C)(N=NC(C)(C)C(=N)N)C(=N)N,Potency,[5],inactive
same,Potency,[6],inactive
CO/N=C(\C(=O)N[C@@H]1C(=O)N2C(C(=O)O)=C(COC(N)=O)CS[C@@H]12)c1ccco1,activation,[7],3.41% (inactive)
CC(=O)N[C@H](CS)C(=O)O,Potency,[6],inactive
COc1ccc(CNc2ncncc2-c2ccccc2CN(C)C)c(OC)c1,Potency,[5],inactive
same,Potency,[6],inactive
COc1cc2c(cc1OC)-c1cc3ccc(OC)c(OC)c3c[n+]1CC2,Potency,[5],inactive
same,Potency,[6],inactive
